This is an account of results in PubChem BioAssay (NCI).

Some test systems named below: T-47D breast; BT-549 breast; MDA-MB-435 melanoma; SW-620 colon; MCF7 breast; HCT-116 colon; HCC-2998 colon; KM12 colon.
Common to all, as to experiment: NCI-60 one-dose screen, 48 h (100 = growth as untreated, 0 = no growth, -100 = all killed)
Holding throughout (conditions): 10 µM unless noted

Molecules are shown by their SMILES. Compounds without any hit were thinned out: in the full panel of roughly 83,000, 20% have a hit.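 Testing used 96-well plates and a 48-hour single-concentration exposure. Example: -40 means 40% of the starting cells died.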 Unmarked numbers belong to inactive results. Calls of active or inactive are those of the source. How the source made its calls: active means growth percent below 10; inactive means the rest.

Take `CS(=O)(=O)Nc1cc(-c2ccc3ncnc(Nc4ccc5c(cnn5Cc5cccc(F)c5)c4)c3c2)cnc1Cl`: the growth in the experiment with T-47D breast is -24.6% (active); in the experiment on BT-549 breast, -13.5% (active); in the experiment with MDA-MB-435 melanoma it was 8.98% (active); with SW-620 colon, 18.4%; with MCF7 breast it was 0.881% (active); in the experiment with HCT-116 colon, 4.08% (active). Also, the growth was 2.5% (active) with HCC-2998 colon and 13.9% in the experiment with KM12 colon.
For the molecule `CC(C)c1ccc(-n2c(=S)[nH]c3sc4cc(O)ccc4c3c2=O)cc1`, the growth in the experiment with T-47D breast was 105%; with BT-549 breast, 91.4%; in the experiment on MDA-MB-435 melanoma it was 100%; in the experiment on SW-620 colon, 96.9%; in the experiment on MCF7 breast, 90.1%; with HCT-116 colon it was 98.4%. The growth is 103% with HCC-2998 colon and 105% in the experiment with KM12 colon.
On to `O=C(Nc1ccc(OS(=O)(=O)c2ccc(F)cc2)cc1)C1CCCCCC1`, for which the growth was 81.4% in the experiment on T-47D breast; 80.5% in the experiment with BT-549 breast; 97.3% in the experiment on MDA-MB-435 melanoma; 88.9% in the experiment with SW-620 colon; 92.1% in the experiment with MCF7 breast; 84.5% with HCT-116 colon. For the same molecule, the growth was 78.9% in the experiment on HCC-2998 colon and 70.3% with KM12 colon.
As to `O=C(Cn1cc(CSc2nc3ccccc3o2)nn1)Nc1ccc(F)cc1F`, the growth in the experiment with T-47D breast was 116%; in the experiment on BT-549 breast, 113%; in the experiment on MDA-MB-435 melanoma, 114%; in the experiment on SW-620 colon it was 112%; in the experiment with MCF7 breast, 92.5%; in the experiment with HCT-116 colon, 109%. The growth in the experiment with HCC-2998 colon is 111%; in the experiment with KM12 colon it was 116%.
With `CCC(=C(c1ccc(OCCN2CCCCC2)cc1)c1ccc(OCCN2CCCCC2)cc1)c1ccc(Cl)cc1`, the growth in the experiment with T-47D breast is -68.3% (active); in the experiment with BT-549 breast, -91.7% (active); in the experiment on MDA-MB-435 melanoma it was -96.2% (active); with SW-620 colon, -84.1% (active); with MCF7 breast, -79.9% (active); with HCT-116 colon it was -91.1% (active). The growth is -87% (active) in the experiment on HCC-2998 colon and -84% (active) in the experiment with KM12 colon.
As to `CCCCNC(=O)Oc1ccc(/C(=C(/C)Cc2ccc(OC)cc2)c2ccc(OCCN3CCCC3)cc2)cc1`, the growth was 32.4% in the experiment with T-47D breast; 73.8% in the experiment with BT-549 breast; 55.8% with MDA-MB-435 melanoma; 72.7% in the experiment with SW-620 colon; 17.7% in the experiment on MCF7 breast; 39.3% with HCT-116 colon. Further, the growth in the experiment with HCC-2998 colon was 64.7%; in the experiment with KM12 colon, 55.3%.
Regarding `Cn1ccnc1C(=O)/C=C/c1ccc(CC(=O)Nc2cc(C(F)(F)F)cc(C(F)(F)F)c2)cc1`, the growth in the experiment with T-47D breast was 52.1%; in the experiment with BT-549 breast it was 80.3%; with MDA-MB-435 melanoma, 68.5%; in the experiment with SW-620 colon, 70.5%; in the experiment with MCF7 breast, 30.8%; in the experiment on HCT-116 colon it was 51.6%. Further, the results for the growth with HCC-2998 colon and with KM12 colon were 83.6% and 63%, respectively.
For the molecule `CC/C(=C(/c1ccc(Cl)cc1)c1ccc(OCCN2CCCCC2)cc1)c1ccc(OC)cc1`, the growth in the experiment on T-47D breast was 32.3%; in the experiment with BT-549 breast, 78.2%; with MDA-MB-435 melanoma it was 65.6%; in the experiment on SW-620 colon it was 39.1%; in the experiment on MCF7 breast, 15.3%; in the experiment on HCT-116 colon, 46.9%. Further, the growth in the experiment with HCC-2998 colon was 71%; with KM12 colon, 39.1%.
In the case of `COC(=O)[C@]12CCC(C)(C)C[C@H]1[C@H]1/C(=N/OCCc3nn[nH]n3)C[C@@H]3[C@@]4(C)CC[C@H](OC(C)=O)C(C)(C)[C@@H]4CC[C@@]3(C)[C@]1(C)CC2`, the growth was 26% with T-47D breast; 34.9% in the experiment with BT-549 breast; 31.4% with MDA-MB-435 melanoma; 41.9% with SW-620 colon; 20.9% with MCF7 breast; 24.7% with HCT-116 colon. For the same molecule, the values for the growth in the experiment on HCC-2998 colon and in the experiment on KM12 colon were 54.7% and 36.5%, respectively.
Consider `COc1ccc(/C=N\Nc2nc(SCCC(C)C)nc(-c3ccc(OC)cc3)c2C#N)cc1`, for which the growth in the experiment with T-47D breast was 23.1%; in the experiment on BT-549 breast it was 93.1%; in the experiment with MDA-MB-435 melanoma, 71.2%; in the experiment with SW-620 colon, 49.6%; with MCF7 breast, 63.5%; with HCT-116 colon, 21.1%. The growth in the experiment with HCC-2998 colon was 82.1%; with KM12 colon, 83%.
For `Cn1c(=O)c2nc(/C=C/c3ccccc3)c(=O)[nH]c2n(C)c1=S`, the growth in the experiment with T-47D breast is 104%; in the experiment on BT-549 breast, 110%; in the experiment on MDA-MB-435 melanoma it was 103%; in the experiment on SW-620 colon it was 98.9%; in the experiment with MCF7 breast, 93.9%; in the experiment with HCT-116 colon, 105%. The growth with HCC-2998 colon is 106%; with KM12 colon, 104%.
`CC1(C)COB(OCC(C)(C)COB2OCC(C)(C)CO2)OC1`: the growth in the experiment on T-47D breast is 104%; in the experiment with BT-549 breast it was 105%; in the experiment on MDA-MB-435 melanoma, 110%; in the experiment with SW-620 colon, 110%; in the experiment on MCF7 breast it was 107%; with HCT-116 colon, 101%. For the same molecule, the growth in the experiment with HCC-2998 colon was 104%; in the experiment on KM12 colon, 103%.
For the molecule `COC(=O)CC[C@H](C)[C@H]1CC[C@H]2[C@@H]3CC[C@@H]4CC5(CC[C@]4(C)[C@H]3CC(=O)[C@]12C)Nc1ccccc1NC5=NC(C)(C)C` (stereo not given in full), the growth was 82.3% in the experiment with T-47D breast; 95.4% with BT-549 breast; 85.1% with MDA-MB-435 melanoma; 69.7% in the experiment on SW-620 colon; 58.5% in the experiment with MCF7 breast; 28.3% in the experiment on HCT-116 colon. In addition, the growth was 107% in the experiment with HCC-2998 colon and 83% in the experiment with KM12 colon.
Turning to `COc1cc2c(c(OC)c1OC)CCC(c1cccc(NC(=O)c3ccc(Br)cc3)c1)O2` (stereo not given), the growth in the experiment on T-47D breast is 40.4%; in the experiment with BT-549 breast it was 87.5%; in the experiment with MDA-MB-435 melanoma, 69.1%; with SW-620 colon, 91.5%; in the experiment with MCF7 breast, 73.2%; in the experiment with HCT-116 colon it was 71.9%. Further, the values for the growth with HCC-2998 colon and in the experiment with KM12 colon were 102% and 91.1%, respectively.
For the molecule `Cc1ccc2c(n1)C(=O)C(Br)=C(C1CCCC1)C2=O`, the growth with T-47D breast was 90%; in the experiment with BT-549 breast, 95.5%; in the experiment with MDA-MB-435 melanoma, 108%; with SW-620 colon, 85.8%; with MCF7 breast, 89.8%; in the experiment on HCT-116 colon it was 73.7%. Besides, the growth with HCC-2998 colon is 115%; in the experiment on KM12 colon, 99.6%.
